Records with an inconclusive call do not appear. Values without a mark were called inactive. Activity calls are given as the source filed them. The call rests on the fitted dose curve; in most records, active means well fitted curve in the direction sought with a large enough effect in the signal ratio, with a control signal flat (not every such curve was filed as active); inconclusive means small, poorly fitted or top-dose-only effect, or a change in a side signal; inactive means no such curve, though single readings can be large or run the other way; the % refers to the signal ratio.
assay: qHTS Assay for Identification of Small Molecule Inducers of Hypoxia Response (AID 2120); conditions: hypoxia response reporter cells, beta-lactamase ratio readout; series mostly up to 104 µM; activation: at the top concentration; further: 0% is about no effect
Description: NIH Chemical Genomics Center [NCGC]
NIH Molecular Libraries Screening Centers Network [MLSCN]
National Institutes of Environmental Health Sciences [NIEHS]
National Toxicology Program [NTP]
Hypoxia-inducible factor-1 (HIF-1) is the major hypoxia-regulated transcription factor that controls cellular responses to low oxygen concentration. HIF-1 is composed of two subunits: hypoxia responsive HIF-1a and constitutively expressed HIF-1b, which is also known as aryl hydrocarbon receptor nuclear translocator. During hypoxic conditions, HIF-1a heterodimerizes with HIF-1b and translocates into the nucleus where the HIF-1 complex binds to the hypoxia-response element (HRE) and activates expression of target genes such as VEGF (vascular endothelial growth factor). The HIF-1 pathway is essential to normal growth and development, and is involved in the pathophysiology of cancer, inflammation, and ischemia.
Using a beta-lactamase reporter-gene under control of the hypoxia response element, a cell-based assay [CellSensor(TM) HRE-bla ME-180 developed by Invitrogen Corp.] was used to measure hypoxia-induced signaling. Library compounds were measured for their ability to induce the reporter gene activity. Compounds were screened in a titration series in 1536-well format. The inducers were identified based on the AC50 values derived from the screening data.
NCGC Assay Protocol Summary
2500 cells/5uL in Opti-MEM medium containing 0.5% dialyzed FBS, 0.1 mM NEAA, 1 mM sodium pyruvate and 10 mM HEPES was dispensed into 1536-well plates and cells were cultured at 37 degrees Celsius for 4-5 hours and then 23 nL of compounds or DMSO were delivered to each well using a pin tool. The plates were incubated at 37 degrees Celsius for 17 hours. 1 uL of CCF4-dye mixture was added to each well. After incubated at room temperature for 2.5 hours the plates were measured on an EnVision plate reader at Excitation 405nm, Emission1=460nm and Emission 2=530nm. The %Activity was determined from the ratio of 460nm/530nm.

| SMILES | outcome | activation |
| --- | --- | --- |
| O=S(=O)(c1ccc(Cl)cc1)c1ccc(Cl)cc1 | inactive | – |
| Cc1cc(O)ccc1Cl | – | 0.902% |
| CCCCOC(=O)c1ccccc1C(=O)OCc1ccccc1 | – | -1.22% |
| Nc1ccc(Sc2ccc(N)cc2)cc1 | – | 0.618% |
| Nc1ccc(Cl)cc1 | – | 0.725% |
| O=[N+]([O-])c1c2ccccc2cc2ccccc12 | – | 2.68% |
| CCOP(=O)(NC(C)C)Oc1ccc(SC)c(C)c1 (centres undefined) | – | 3.1% |
| c1cc2ccc3cccc4ccc(c1)c2c34 | – | 0.911% |
| COC(C)(C)CCCC(C)C/C=C/C(C)=C/C(=O)OC(C)C (centres undefined) | – | -0.058% |
| CC(C)(O)C(=O)Nc1ccc([N+](=O)[O-])c(C(F)(F)F)c1 | – | 1.55% |
| CCOCCOC(C)=O | – | -0.447% |
| O=[N+]([O-])c1c(Cl)c(Cl)cc(Cl)c1Cl | – | 0.181% |
| O=C(O)COc1ccccc1 | – | 0.858% |
| OCCCBr | – | 0.609% |
| Nc1ccc([N+](=O)[O-])cc1 | – | -0.906% |
| CCCCC(CC)COC(=O)c1ccccc1C(=O)OCC(CC)CCCC (centres undefined) | – | 0.205% |
| O=[N+]([O-])c1cc([N+](=O)[O-])c2ccccc2c1 | – | -0.0093% |
| CN(C)NC(=O)CCC(=O)O | – | 0.595% |
| O=C(O)C(Cl)Cl | – | 0.906% |
| CCCCCCCCc1ccc(O)cc1 | – | 3.59% |
| C=CC(=O)NCNC(=O)C=C | – | 0.107% |
| COc1ccc(C(c2ccc(OC)cc2)C(Cl)(Cl)Cl)cc1 | inactive | – |
| C1CCC(NC2CCCCC2)CC1 | inactive | – |
| Nc1ccc(Cl)cc1N | – | 3.91% |

From PubChem BioAssay (NCATS)
